Assay outcomes deposited in PubChem by several laboratories.
An excerpt weighted towards active compounds, which were near 4.3% of everything screened.
ADAM10 inh: human ADAM10 inhibitors, primary screen, biochemical, QFRET, HTS; 370,000 tested, 0.62% active; AID 720582, 2013; inhibition, % at 7 µM; recombinant ADAM10, EDANS/DABCYL FRET peptide cleavage, 3 h;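 active = inhibition above a per-campaign cutoff equal to the mean of compounds falling between control-based bounds plus 3 SD, cut at about 20% in these data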;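 note: 0% = DMSO wells while the 100% control is not disclosed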
GRIN3A LBD mod: binders of NR3A ligand-binding domain, primary screen, biophysical, differential scanning fluorimetry, uHTS; Glutamate receptor ionotropic, NMDA 3A (GRIN3A) ligand-binding domain; NR3A LBD differential scanning fluorimetry, Tm shift; 0% = protein alone, 100% = glycine-bound protein; Tm shift relative to glycine control, % at 25 µM; 340,000 tested, 2.5% active; AID 1259313, 2017;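 active = melting temperature shift of at least 10% of the positive control shift, at one fixed dose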
ADAM17 inh: ADAM17 inhibitors, primary screen, biochemical, QFRET; Disintegrin and metalloproteinase domain-containing protein 17 (Homo sapiens), P78536; recombinant ADAM17, EDANS/DABCYL FRET peptide cleavage; inhibition, % at 6.95 µM; 370,000 tested, 0.83% active;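 active = inhibition above the mean of compounds lying between control limits plus 3 SD, set per campaign, cut at about 8.5% in these data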;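 note: 0% = DMSO-only wells as the low control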
Target sequence (P78536 215-824 limits assumed): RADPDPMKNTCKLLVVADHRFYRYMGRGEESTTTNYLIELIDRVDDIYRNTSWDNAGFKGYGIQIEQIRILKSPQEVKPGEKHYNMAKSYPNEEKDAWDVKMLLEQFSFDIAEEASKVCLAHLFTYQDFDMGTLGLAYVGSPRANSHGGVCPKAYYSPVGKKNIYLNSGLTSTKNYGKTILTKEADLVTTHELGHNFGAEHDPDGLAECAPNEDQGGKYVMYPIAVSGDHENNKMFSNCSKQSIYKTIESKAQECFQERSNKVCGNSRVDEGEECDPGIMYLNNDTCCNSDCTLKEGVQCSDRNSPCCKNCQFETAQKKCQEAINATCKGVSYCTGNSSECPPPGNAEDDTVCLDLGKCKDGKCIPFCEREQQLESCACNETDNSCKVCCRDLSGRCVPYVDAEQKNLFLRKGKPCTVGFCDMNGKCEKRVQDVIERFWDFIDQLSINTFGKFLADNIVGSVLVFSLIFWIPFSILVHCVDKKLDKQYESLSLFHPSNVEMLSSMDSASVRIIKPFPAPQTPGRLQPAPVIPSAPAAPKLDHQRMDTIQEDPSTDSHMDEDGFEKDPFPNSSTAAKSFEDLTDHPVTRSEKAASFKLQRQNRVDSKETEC
sPLA2-III inh: human group III sPLA2 inhibitors, primary screen, biochemical, QFRET, BODIPY PC-A2 liposome substrate | Group 3 secretory phospholipase A2 (Homo sapiens), Q9NZ20 | QFRET BODIPY PC-A2 liposome hydrolysis, fluorescence | inhibition, % at 12.2 µM | 370,000 tested, 0.56% active;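 active = inhibition above mean plus 3 SD of compounds lying within the high and low control bounds, cut at about 19% in these data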;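 note: 0% = median of test compound wells and 100% = no enzyme DMSO wells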
FAS TE block: FAS thioesterase domain inhibitors, primary screen, biochemical, fluorescence intensity, uHTS; Fatty acid synthase (Homo sapiens), P49327; recombinant FAS-TE, OMFH fluorogenic substrate, fluorescence endpoint; inhibition, % at 15 µM; 360,000 tested, 0.67% active;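 active = compounds whose normalised, plate-corrected inhibition of enzyme fluorescence in the single-dose primary screen is 50% or more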;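 note: 0% = DMSO with enzyme and 100% = substrate without enzyme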
FAS-TE inh conf: FAS thioesterase domain inhibitors, confirmation, biochemical, fluorescence intensity, single concentration. shares compounds with FAS TE block. recombinant FAS-TE, OMFH fluorogenic substrate. inhibition, % at 15 µM. 2,300 tested, 45% active. AID 624325, 2012;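 active = compounds inhibiting the enzyme by at least 50% at 15 µM in any one of the replicates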;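 note: 0% = enzyme with DMSO only and 100% = wells lacking enzyme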
ADAM10 confirm: human ADAM10 inhibitors, confirmation, biochemical, QFRET, triplicate; shares compounds with ADAM10 inh; ADAM10 QFRET peptide cleavage, EDANS fluorescence; inhibition, % at 6.95 µM; 2,100 tested, 1% active;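 active = inhibition above about 20% chosen separately for each screening run, limit read from the data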;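 note: 0% = DMSO wells and 100% = marimastat wells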
ADAM17 counter: ADAM17 inhibitors, counter-screen for ADAM10 exosite inhibitor project, biochemical, QFRET, high throughput | shares compounds with ADAM10 inh | ADAM17 QFRET peptide cleavage, EDANS fluorescence | inhibition, % at 6.95 µM | 2,100 tested, 0.5% active;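 active = mean triplicate inhibition above the solvent-only control wells' mean plus 3 SD, cut at about 12% in these data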;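 note: 0% = DMSO wells and 100% = marimastat wells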
ADAM10 ctr: ADAM10 inhibitors, counter-screen for ADAM17 exosite inhibitor project, biochemical, FRET, human ADAM10; shares compounds with ADAM17 inh; recombinant ADAM10, EDANS/DABCYL FRET peptide cleavage, 3 h; inhibition, % at 6.95 µM; 2,900 tested, 47% active; AID 743256, 2014;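 active = mean inhibition over the triplicate runs exceeds the activity threshold set in the earlier primary screen, cut at about 20% in these data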;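 note: 0% = DMSO wells and 100% = marimastat wells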
ADAM17 confirm: ADAM17 inhibitors, hit retest, confirmation, biochemical, QFRET peptide cleavage; shares compounds with ADAM17 inh; recombinant ADAM17, EDANS/DABCYL QFRET peptide cleavage; inhibition, % at 6.95 µM; 2,900 tested, 65% active;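 active = mean inhibition across replicates above the hit cutoff set in the primary screen, cut at about 8.5% in these data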;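 note: 0% = DMSO wells and 100% = marimastat wells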
Starred values were filed as active, the others as inactive; . = not tested or not shown.

SMILES | ADAM10 inh | GRIN3A LBD mod | ADAM17 inh | sPLA2-III inh | FAS TE block | FAS-TE inh conf | ADAM10 confirm | ADAM17 counter | others
CN(C)S(=O)(=O)c1cccc(NC(=O)COC(=O)c2cccc(S(=O)(=O)N3CCc4ccccc4C3)c2)c1 | 23* | -11 | 11* | -25 | 29 | . | 7 | 2 | ADAM10 ctr=16;ADAM17 confirm=12*
COc1ccc([N+](=O)[O-])cc1NC(=O)CSc1ccc2ccccc2c1 | 10 | 1 | 9.6* | -12 | 55* | 44 | . | . | ADAM10 ctr=21*;ADAM17 confirm=8
Cc1cc(OCc2cc(C(=O)N(C)Cc3nonc3C)no2)cc(C)c1Cl | 28* | -5 | 5 | -29 | 29 | . | 7 | 2
CCCC(=O)OCCNc1cc(Sc2nc3ccccc3[nH]2)c2nonc2c1[N+](=O)[O-] | 4 | -4 | 3 | -16 | 75* | 78* | . | .
O=C(NC(Cc1c[nH]c2ccccc12)C(=O)Nc1ccc(F)c([N+](=O)[O-])c1)c1cccs1 (configuration not stated) | 20* | 5 | 8 | -97 | 63* | 63* | 4 | 2
CCCCC(=O)Nc1ccc(C(=O)NCC2COc3ccccc3O2)cc1 (configuration not stated) | 3 | . | 3 | -8 | . | . | . | .
CCCCCc1ccc(-c2n[nH]c(=O)c3ccccc23)cc1 | -7 | . | -4 | 13 | . | . | . | .
COC(=O)C1=C(C(=O)OC)[C@@H]2N(Cc3ccccc3)c3ccccc3[C@@]23C[C@@H](C(=O)OC)N(C(=O)c2cccs2)C3=N1 | -1 | -1 | 6 | -3 | 23 | . | . | .
COc1ccccc1CCC(=O)Nc1cccc(S(=O)(=O)N2CCCCCC2)c1 | 23* | -4 | 7 | -45 | 21 | . | 2 | 0
CCCCCCCCCCSc1n[nH]c(N)n1 | 45* | -29 | 19* | -37 | 17 | . | 2 | 1 | ADAM10 ctr=18;ADAM17 confirm=10*
COC(=O)Cc1nnn2c1[C@H](C)[C@H](c1cccc(OC)c1OC)OCC2 | -1 | . | -2 | -5 | . | . | . | .
O=S(=O)(O)c1ccc(NN=Cc2ccccc2O)cc1 | -6 | -6 | -2 | 0 | -1 | . | . | .
COCCOc1ccc(C(F)(F)F)cc1NC(=O)COC(=O)c1cc([N+](=O)[O-])ccc1N1CCOCC1 | 22* | -10 | 8.9* | -7 | 72* | 30* | 2 | 0 | ADAM10 ctr=17;ADAM17 confirm=8.9*
CC(C)(C)c1cc(C(=O)NNc2cc(C(F)(F)F)ccc2Cl)n(Cc2ccccc2)n1 | 19 | 3 | 10* | 11 | 54* | 15 | . | . | ADAM10 ctr=27*;ADAM17 confirm=10*
Cc1onc(-c2c(Cl)cccc2Cl)c1C(=O)NC1C(=O)N2C1SC(C)(C)C2C(=O)O (configuration not stated) | 12 | -2 | 0 | -5 | -2 | . | . | .
Cc1cccc2sc(NC(=O)c3cccc(S(=O)(=O)N4CCc5ccccc54)c3)nc12 | -13 | 10 | -4 | -8 | 42 | . | . | .
CCCCCCCCOC(=O)C1=C(C)Nc2nnnn2C1c1cccs1 (configuration not stated) | 20* | -7 | 10* | -40 | 62* | 41 | 8 | 3 | ADAM10 ctr=21*;ADAM17 confirm=8
C=CCCC(=O)N[C@H]1CC[C@@]23CCCN2C(=O)CCC[C@H]3[C@H]1C | -5 | . | -4 | 3 | . | . | . | .
CCCC[C@H]1C2CC(OC(=O)Nc3cccc(Br)c3)C(C2)[C@H]2CCCCN21 (some centres not stated) | -6 | . | -3 | -6 | . | . | . | .
C[C@H](O)[C@@H]1C(=O)N2CCc3c([nH]c4c(-c5ccc6c(c5)OCO6)cccc34)[C@@H]2C[C@@H]1N(C)C(=O)OCc1ccccc1 | -9 | . | -4 | 7 | . | . | . | .
O=C1OCCN1C(=O)[C@H]1[C@H](c2ccc([N+](=O)[O-])cc2)C(c2cccc(Cl)c2)=NN1c1ccc(Br)cc1 | 24* | 7 | 6 | -17 | 87* | 6 | 14 | 5
O=[N+]([O-])c1cc([N+](=O)[O-])c(Oc2cccc3ccccc23)cc1NN1CCCCC1 | -14 | -1 | -2 | 9 | 22 | . | . | .
O=C(CN1CCN(c2nc(-c3ccccc3)cs2)CC1)Nc1ccc(Cl)cc1 | 10 | . | 4 | -5 | . | . | . | .
Cc1ccc(C(=O)Nc2ccccc2-c2ccccc2)cc1S(=O)(=O)Nc1cccc(C)c1C | 29* | -13 | 12* | -33 | 37 | . | 17 | 5 | ADAM10 ctr=40*;ADAM17 confirm=19*
COc1cc(/C=C(\C(=O)O)c2ccc(S(=O)(=O)N3CCCC3)s2)cc(OC)c1 | -31 | 2 | -3 | 6 | -3 | . | . | .
C[C@@]12C(=O)Nc3cc(F)c(F)cc3C(=O)N1[C@H]1c3ccccc3OC[C@@H]1[C@@H]2c1ccccc1 | 21* | 0 | 10* | 15 | 76* | 44* | 7 | 4
